Assay outcomes (PubChem BioAssay)
ZTA DNA inh: ZTA (EBV) inhibition in EBNA-1 counter-screen; inhibition, % at 11 µM; hit rate 0.15% among 320,000; P03206; ZTA-DNA binding, fluorescence polarization; in the data active means inhibition above about 33%
MEX-5 binding: MEX-5 zinc finger RNA-binding disruptors – biochemical, C. elegans, fluorescence polarization, MLPCN library, primary screen; MEX-5/FITC-TCR2 RNA binding; hits give low values; hit rate 0.38% among 300,000; activity score (negative = inhibition of binding), % at 10 µM; AID 1832, 2009; Zinc finger protein mex-5 (Caenorhabditis elegans), Q9XUB2;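 active means inhibition past about -25% in most replicates, and total fluorescence under double the plate's negative control median, limit read from the data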;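 further: 0% = DMSO and -100% = 5 µM competing unlabeled TCR2 RNA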
Target sequence (Q9XUB2 whole entry, looked up): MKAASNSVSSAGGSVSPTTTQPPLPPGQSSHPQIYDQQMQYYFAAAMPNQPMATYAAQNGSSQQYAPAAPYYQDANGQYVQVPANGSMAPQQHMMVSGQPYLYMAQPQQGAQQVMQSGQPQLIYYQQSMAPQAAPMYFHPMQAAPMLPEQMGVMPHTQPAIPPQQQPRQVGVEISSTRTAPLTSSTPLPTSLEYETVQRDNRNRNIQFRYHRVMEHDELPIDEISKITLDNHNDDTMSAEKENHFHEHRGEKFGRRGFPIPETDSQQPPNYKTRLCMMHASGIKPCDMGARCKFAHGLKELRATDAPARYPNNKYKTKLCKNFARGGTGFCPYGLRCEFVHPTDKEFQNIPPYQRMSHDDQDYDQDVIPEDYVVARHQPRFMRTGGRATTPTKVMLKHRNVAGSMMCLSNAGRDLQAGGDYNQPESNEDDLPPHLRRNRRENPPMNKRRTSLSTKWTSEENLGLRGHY
EBNA-1 inh: EBNA-1 DNA-binding inhibitors, primary screen, biochemical, fluorescence polarization | inhibition, % at 14.8 µM | hit rate 0.34% among 300,000; in the data active means inhibition above about 28%
EBV gp42 block: Epstein-Barr virus gp42 inhibitors, primary screen, biochemical, uHTS, fluorescence polarization; inhibition, % (tested at 21.74 µM); AID 1085, 2008; Glycoprotein 42 (Epstein-Barr virus (strain AG876)), Q1HVG2; hit rate 0.42% among 220,000; Fluorescence polarization binding assay, mP read-out; in the data active means inhibition above about 50%
EBNA-1 inh conf: EBNA-1 DNA-binding inhibitors, retest, confirmation, biochemical, fluorescence polarization, triplicate. AID 2292, 2010. Recombinant EBNA-1 DBD, Cy5-DNA fluorescence polarization. shares compounds with EBNA-1 inh. inhibition, % at 14.8 µM. hit rate 35% among 830;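 active means mean inhibition across replicates above a set limit taken from the earlier primary screen, cut at about 28% in these data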;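 further: plate controls were EBNA-1 protein with DMSO for no effect and wells lacking EBNA-1 for full effect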
ZTA DNA inh trip: EBV Zta DNA binding inhibitors, counter-screen for EBNA-1 inhibitor project, biochemical, fluorescence polarization, triplicate; shares compounds with EBNA-1 inh; Zta-ZRE DNA binding, Cy5 fluorescence polarization; inhibition, % at 11.1 µM; 830 tested, under 10 active;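 active means mean inhibition over triplicates above a set limit taken from the primary EBNA-1 screen, cut at about 37% in these data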;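 further: purified full length Zta protein with Cy5 labeled ZRE DNA probe; 0% = Zta with DMSO and 100% = wells lacking Zta protein; inhibitors lower polarization by freeing the labeled DNA probe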
Numbers without * were called inactive; · = no result given. Rows were chosen to be rich in hits. Some 1% of all compounds tested hit in one or more screens of this group.

SMILES	ZTA DNA inh	MEX-5 binding	EBNA-1 inh	EBV gp42 block	EBNA-1 inh conf	ZTA DNA inh trip
COc1ccc(OCC(=O)Nc2ccccc2N2CCN(C)CC2)cc1	2.3	-0.5	-14.0	·	·	·
CCC(C(=O)N1CCOCC1)n1nc(C)c2sc3ccccc3c2c1=O (stereo not given)	-14.5	0.9	-6.7	·	·	·
Cc1ccc(N=Nc2ccc(O)c(/C=N\NC(=O)c3ccc(N)cc3)c2)cc1C	-2.6	-0.8	37.6*	-7.3	-5.5	23.1
O=C(Nc1ccc(S(=O)(=O)N2CCC(C(=O)NC3CCCCC3)CC2)cc1)c1ccco1	-1.9	-1.1	38.0*	-20.5	33.6*	0.4
O=C(CSc1nnc(-c2ccc(Br)cc2)o1)Nc1cccc2ccccc12	-0.8	4.3	40.2*	-9.3	51.5*	0.1
CSc1ccc(S(=O)(=O)N2c3ccccc3CC2C)cc1 (stereo not given)	-4.4	0.0	-3.5	·	·	·
N#Cc1c(-c2cccs2)cc(C2CC2)nc1SCC(N)=O	0.0	2.1	36.0*	-8.8	30.7*	3.1
CCN(c1ccccc1)S(=O)(=O)c1nnc(NC(=O)C(C)C)s1	0.8	0.1	-9.1	·	·	·
CC1=C(C)CC(C(=O)NCc2ccccc2F)C(C(=O)O)C1 (stereo not given)	9.5	-2.1	-0.7	·	·	·
Cc1ccc(NC(=O)CCn2cnc3ccccc3c2=O)cc1	11.0	1.0	-0.4	-15.9	·	·
CCC(=O)N1CCN(c2ccccc2NC(=O)COc2ccc(C(C)C)cc2)CC1	13.5	-2.1	72.6*	·	3.2	1.5
COc1ccc(Cl)cc1NC(=O)CN1CCN(S(=O)(=O)c2ccc(F)cc2)CC1	-21.5	0.7	44.4*	·	91.2*	10.7
Cn1c(C(=O)N2CCN(c3nc4ccccc4s3)CC2)cc2sccc21	6.6	1.3	50.9*	-4.3	30.8*	2.5
O=C(CNC(=O)c1ccc(Br)o1)NC1CCCCC1	-6.7	1.3	9.6	·	·	·
COc1ccc(/C=C/C(=O)c2c(C)nc3ccccn23)cc1	-6.7	-2.7	69.5*	-8.4	40.0*	-1.4
CC(=O)c1ccc(N2CCN(C(=S)Nc3cccc(Cl)c3)CC2)cc1	-2.3	0.9	55.9*	3.0	·	·
c1ccc(-c2ccc(C3=Nn4c(nnc4-c4cc(-c5ccccc5)n[nH]4)SC3)cc2)cc1	12.2	-0.1	33.1*	-13.9	52.4*	24.4
CCOC(=O)c1c(-c2ccc(C)o2)csc1NC(=O)CN1CCCCC1	-18.8	1.3	-11.1	-9.2	·	·
CCCCn1c(CN2C(=O)c3ccccc3C2=O)nc2ccccc2c1=O	24.8	-1.1	31.6*	-46.5	31.2*	13.4
C(=N\Nc1nc(N2CCCC2)nc(N2CCCC2)n1)/c1ccccc1OCc1ccccc1	-16.1	-1.1	38.2*	-10.5	24.3	-1.7
COc1ccc(NC(=O)c2ccc(C(=O)Nc3ccc(OC)cc3OC)cc2)c(OC)c1	-6.6	-1.6	56.2*	-5.8	51.4*	9.5
CC(=O)Nc1ccc(NC(=O)c2cc(=O)c3ccc(C)cc3o2)cc1	18.7	-1.6	4.8	·	·	·
COc1ccccc1-c1nnc(SCC(=O)Nc2ccc3[nH]c(=O)[nH]c3c2)n1N	-0.3	0.6	-4.1	·	·	·
Clc1cc(/C=N\NC2=NCCN2)cc(Cl)n1	18.3	·	0.1	·	·	·
O=C(CSc1nc2ccccc2s1)c1ccc(O)cc1O	1.4	-1.3	1.4	·	·	·
C/C(=N\NC(=O)c1c(Br)cnn1C)c1ccc(NC(=O)c2ccc(F)cc2)cc1	-12.4	-1.4	49.8*	-1.2	68.5*	0.7
NS(=O)(=O)c1ccc(NS(=O)(=O)c2ccc(NC(=O)c3ccc(-c4ccccc4)cc3)cc2)cc1	10.0	1.8	10.6	15.7	·	·
COC(=O)c1ccc(COc2ccccc2/C=N/NS(=O)(=O)c2ccc(C)cc2)cc1	3.8	-0.8	67.0*	-2.1	29.2*	14.1
NNc1nc2ccccc2c(=O)n1Cc1ccccc1	-14.3	0.4	-16.9	·	·	·
Cc1cc(NC(=O)CSc2nc(-c3ccc(Cl)cc3)cs2)no1	14.5	-0.2	39.5*	-20.0	7.0	-11.7
